Compound activity: PubChem, National Center for Advancing Translational Sciences (NCATS)
Shown are actives, neighbours in structure and some others; about 19% of the full set was active somewhere.
HT1080 IDH1KD tx: qHTS for induction of synthetic lethality in tumor cells producing 2HG: qHTS for the HT-1080-IDH1KD cell line; 2% of 360,000 active; AID 686971, 2013; Potency, µM (doses to about 46.1 µM), inactives show at the top dose activity, negative = toxicity, most hits filed as cytotoxic; HT-1080 IDH1 knockdown viability, ATP luminescence, 48 h;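 further: potency means the concentration at half of the fitted maximal effect; 0% = DMSO wells and -100% = cell-free medium wells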
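Using the IDH1-knockdown HT-1080 line run in the same batch and compound series as the NT line, viability after 48 h at 37 °C was determined by CellTiter-Glo luminescence and expressed as % activity.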
HT1080NT lethal: qHTS for induction of synthetic lethality in tumor cells producing 2HG: qHTS for the HT-1080-NT fibrosarcoma cell line | HT-1080-NT fibrosarcoma viability, CellTiter-Glo ATP luminescence, 48 h | Potency, µM (doses to about 46.1 µM), for inactives: top-dose activity, negative = less viability, actives largely listed as cytotoxic | AID 686970, 2013 | 1.6% of 360,000 active;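 further: NT is the 2HG producing partner of a matched IDH1 knockdown line; potency means the concentration at half of the fitted maximal effect; 0% = DMSO-treated cells and -100% = media-only wells without cells; nearly all actives have a fitted effect of over 55% in size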
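750 cells/well, RPMI + 5% FBS; 2 h settle, compound pin-transfer, 48 h at 37 degrees C. CellTiter-Glo 10 min RT, luminescence. Normalized to DMSO and media-only wells.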
DT40 TDP1 CPT: qHTS for Inhibitors of human tyrosyl-DNA phosphodiesterase 1 (TDP1): qHTS in cells in presence of CPT | chicken DT40 Tdp1-/-;hTDP1 cells + 20 nM CPT, ATP luminescence, 48 h | Potency, µM (top dose mostly 46.2 µM), for inactives: at the top dose activity change, negative = growth inhibition, usual class: inhibitors | 12% of 420,000 active; further: potency means the concentration at half of the fitted maximal effect; nearly all actives have a fitted effect of over 55% in size
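Cell growth measured by CellTiter-Glo luminescence after a minimum 48 h, 37 C compound exposure with 20 nM CPT in Tdp1-knockout DT40 cells stably expressing hTDP1, seeded 400/well; qHTS titration format.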
DT40 TDP1 no CPT: qHTS for Inhibitors of human tyrosyl-DNA phosphodiesterase 1 (TDP1): qHTS in cells in absence of CPT. Potency, µM (titrated, usually from 46.2 µM), without a hit: top-dose activity change, negative = growth inhibition, actives largely listed as inhibitors. 15% of 420,000 active. DT40 Tdp1-/- hTDP1 cells, no CPT, ATP luminescence, 48 h; further: potency means the concentration at half of the fitted maximal effect; nearly all actives have a fitted effect of over 55% in size
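Stably hTDP1-transfected Tdp1-null chicken DT40 cells were treated with library compounds minus camptothecin and grown for at least 48 hr at 37 °C, after which cellular ATP was quantified by luminescence.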
IL-1B inflam inh: qHTS for Inhibitors of Inflammasome Signaling: IL-1-beta AlphaLISA Primary Screen; AID 743279, 2014; THP-1 LPS/ATP IL-1B secretion, AlphaLISA, 16 h; active compounds read low; 4.7% of 360,000 active; activity change, % at 57.5 µM; in the data active means activity change below about -50%; inconclusive means mostly about -30% to -49%
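Secreted IL-1B measured by AlphaLISA bead assay after 16 h compound exposure of THP-1 cells; compounds (final up to 57.5 uM) added 1 h before LPS (250 ng/mL) and ATP (1.25 mM) stimulation; lower signal means less secretion.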
The depositor's hits bear a star; i = inactive; ? = inconclusive; / = no result given; [ ] = another dose, or the depositor's remark. Unless noted, the call rests on the fitted dose curve; in most records, active means well fitted curve in the direction sought with a large enough effect; inconclusive means small, poorly fitted or top-dose-only effect, or another doubt; inactive means no such curve, though single readings can be large; an effect the other way counts as inactive or inconclusive. Unless noted, on the % scale 0 is the no-effect control and ±100 the full control effect.

SMILES	HT1080 IDH1KD tx	HT1080NT lethal	DT40 TDP1 CPT	DT40 TDP1 no CPT	IL-1B inflam inh
Cc1cc(O)ccc1Nc1cc(-c2cccc(N(C)C)c2)ncn1	-2.1%	-3.3%	?	-21.1%	-22.1
Cn1nccc1C(=O)N/N=C/c1c(O)ccc2ccccc12	?	?	4.61µM*	3.26µM*	286.0
Cc1cccc(OCc2nnc(SCC(=O)NCCc3ccccc3)o2)c1	2.4%	1.4%	-1.3%	-7.8%	12.6
Cc1ccccc1NC(=O)N1CCc2cc(S(=O)(=O)N3CCC(C)CC3)ccc21	/	/	-18.7%	-20.7%	/
CCOC(=O)CSc1nc2sc3c(c2c(=O)n1-c1ccccc1)CCN(C(C)C)C3	?	?	-6.5%	?	-2.4
CCN1CCN(c2c(S(=O)(=O)c3ccc(C)c(C)c3)cnc3cc(OC)c(OC)cc23)CC1	/	/	14.6µM*	?	/
O=C(c1ccc(-c2ccc(Cl)cc2)o1)N1CCN(S(=O)(=O)c2cccs2)CC1	-3.5%	-5.7%	?	?	-18.2
Cc1cccc(N2CCN(C3C(=O)Nc4ccccc4-n4nnnc43)CC2)c1C (stereo not drawn)	10.3µM*	?	11.6µM*	7.31µM*	29.4
CCCCN(CC)C(=O)C1CCCN(c2ncnc3onc(C)c23)C1 (stereo not drawn)	/	/	18.4µM*	20.6µM*	/
COc1ccc(N2C(=O)CC(NNC(=O)c3ccc(Br)s3)C2=O)cc1 (stereo not drawn)	20.8%	20.8%	14.1%	12.4%	-64.3*
CCC1(c2ccccc2)NC(=O)N(CC(=O)NC2CCCC2)C1=O (stereo not drawn)	6.0%	9.0%	6.8%	-16.2%	2.9
O=[N+]([O-])c1ccc(N2CCOCC2)cc1NCc1ccccc1	-17.1%	-20.5%	?	?	-7.4
O=C(c1ccc([N+](=O)[O-])s1)N1CCN(c2cccc(Cl)c2)CC1	6.1%	3.9%	20.6µM*	20.6µM*	-57.7*
CC(OC(=O)C1=COCCO1)C(=O)Nc1ccc(Oc2ccccc2)cc1 (stereo not drawn)	-22.5%	-6.1%	13µM*	?	-13.9
COc1ccc2cc(Br)ccc2c1CC(=O)NC1CC(C)(C)NC(C)(C)C1	16.4µM*	?	?	23.1µM*	-65.7*
O=S(=O)(c1ccc(OCC(O)CN2CCC(Cc3ccccc3)CC2)cc1)N1CCOCC1 (stereo not drawn)	20.4%	-0.8%	-23.5%	-7.0%	-15.3
O=[N+]([O-])c1ccc(OCc2cnc(Cl)s2)c([N+](=O)[O-])c1	-11.1%	-3.4%	20.1%	?	10.1
Cc1ccc(C(O)c2ncc(-c3ccc(Cl)cc3)[nH]2)cc1F (stereo not drawn)	?	-26.4%	?	?	-3.5
O=C(CSc1nnc(-c2ccc(F)cc2)o1)N1CCCc2ccccc21	/	/	?	18.4µM*	/
Cc1ccc(O)c(NC(=O)c2cccc(S(=O)(=O)N3CCCCC3)c2)c1	-10.7%	-2.5%	?	?	-9.0
C=CCN(c1ccccc1)S(=O)(=O)c1cccc(C(=O)N2CC(C)CC(C)C2)c1 (stereo not drawn)	?	-24.0%	9.2µM*	3.66µM*	i
CSc1ccc(/C=N/n2c(COc3ccccc3)n[nH]c2=S)cc1	-2.2%	0.6%	-13.7%	-15.7%	73.2
O=C(O)C1CCC(Cn2c(SCc3cc(=O)n4ccccc4n3)nc3ccsc3c2=O)CC1 (stereo not drawn)	4.9%	?	-13.8%	?	39.2
COc1ccc(S(=O)(=O)NCC(c2ccco2)N2CCN(c3ccc(F)cc3)CC2)cc1C (stereo not drawn)	/	/	16.4µM*	23.1µM*	/
CCN(CC)S(=O)(=O)c1ccc2c(c1)N(CC(=O)NCCc1ccccc1)C(=O)CO2	/	/	-20.9%	-17.0%	/
SMILES	HT1080 IDH1KD tx	HT1080NT lethal	DT40 TDP1 CPT	DT40 TDP1 no CPT	IL-1B inflam inh
O=C1Nc2cc(C(=O)N3CCN(Cc4ccccc4)CC3)ccc2SC1N1CCOCC1 (stereo not drawn)	-4.1%	-10.4%	23.1µM*	?	-18.0
COc1ccc(S(=O)(=O)NNC(=S)NCCc2ccccc2)c(OC)c1	12.7%	-0.1%	3.0%	-4.6%	i
O=C(CSCc1nc2ccccc2[nH]1)N1CCN(c2cccc(Cl)c2)CC1	-11.3%	-2.0%	23.1µM*	?	?
Cc1ccccc1NS(=O)(=O)c1ccc(NS(=O)(=O)c2cccs2)cc1	-10.0%	3.8%	6.2%	25.9%	15.8
CCN1CCC2(CC1)N=C(c1ccc(F)cc1)C(=S)N2C(=O)c1ccc(C(C)(C)C)cc1	-10.0%	1.7%	?	-11.2%	-19.4
Cc1ccc(C(=O)c2ccccc2C(=O)OCC(=O)NCC2CCCO2)cc1 (stereo not drawn)	3.8%	6.4%	1.2%	?	-21.7
C=CCOc1ccccc1CN1CCC(CO)(CCOc2ccccc2)CC1	?	-0.8%	?	18.4µM*	?
O=[N+]([O-])c1cc(CN2CCN(c3ccccc3)CC2)c(O)c2ncccc12	?	?	2.06µM*	4.11µM*	89.2
O=C(O)Cn1nnnc1SCC(=O)Nc1ccc(F)cc1F	15.2%	8.6%	-4.1%	16.1%	17.1
Cc1cc(C)cc(C(=O)NCC(=O)OCC(=O)c2cc(C)n(CC(F)(F)F)c2C)c1	11.9%	15.0%	4.0%	-24.3%	17.9
COc1ccc(/C=N/NC(=O)C(=O)NCc2cccnc2)cc1	-17.5%	-2.6%	20.2%	6.2%	0.0
O=S(=O)(NCC(c1ccco1)N1CCN(c2ccc(F)cc2)CC1)c1ccc(F)cc1 (stereo not drawn)	-3.7%	-1.7%	23.1µM*	?	25.3
COc1c(C)cc(C(O)c2ncc(-c3ccccc3)[nH]2)cc1C (stereo not drawn)	?	-15.9%	?	?	-60.5*
